# Tests used:
# Assay in all cases: FP; 33 mM phosphate pH 7.0, 90 mM NaCl, 0.01% Tween 20, 0.1 mM DTT, 0.5% agarose; room temperature
# Settings in all cases: tags: N-GST (pGEX-6P-1, kept); dsDNA, one strand shown
# [1] = target: T1, EcR (Drosophila melanogaster, UniProt P34021 251-348)
# T1 sequence: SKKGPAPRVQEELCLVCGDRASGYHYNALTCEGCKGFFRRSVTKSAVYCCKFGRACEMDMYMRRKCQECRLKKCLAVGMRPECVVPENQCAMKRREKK
# [2] = target: Gsc (Drosophila melanogaster, UniProt P54366 267-356)
# [3] = target: Oc (Drosophila melanogaster, UniProt P22810 52-141)
# Sequence of Oc (P22810 52-141): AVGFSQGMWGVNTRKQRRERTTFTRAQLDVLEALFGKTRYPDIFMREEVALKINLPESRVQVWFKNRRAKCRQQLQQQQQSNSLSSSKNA
# Sequence of Gsc (P54366 267-356): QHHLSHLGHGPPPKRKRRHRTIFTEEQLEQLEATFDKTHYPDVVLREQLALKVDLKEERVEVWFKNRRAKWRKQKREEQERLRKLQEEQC
sequence,measurement,setting,value
GAATGATCCCTAC,binding signal,[1],9.3 Kd / Kd of best base at the position
GAATGACCCCTAA,binding signal,[1],1.25 Kd / Kd of best base at the position
GAATGAGCCCTAC,binding signal,[1],12.7 Kd / Kd of best base at the position
GAAGGACCCCTAC,binding signal,[1],10 Kd / Kd of best base at the position
GAATGACCCTTAC,binding signal,[1],1.59 Kd / Kd of best base at the position
GAATTACCCCTAC,binding signal,[1],11.6 Kd / Kd of best base at the position
GAATAACCCCTAC,binding signal,[1],3.47 Kd / Kd of best base at the position
GAATGACCCCTAG,binding signal,[1],1.29 Kd / Kd of best base at the position
GTATGACCCCTAC,binding signal,[1],1.76 Kd / Kd of best base at the position
GAATGAACCCTAC,binding signal,[1],1.84 Kd / Kd of best base at the position
GAATCACCCCTAC,binding signal,[1],9.57 Kd / Kd of best base at the position
GAATGACCTCTAC,binding signal,[1],1.03 Kd / Kd of best base at the position
GAATGTCCCCTAC,binding signal,[1],6.26 Kd / Kd of best base at the position
GGATGACCCCTAC,binding signal,[1],1.78 Kd / Kd of best base at the position
GAATGGCCCCTAC,binding signal,[1],5.84 Kd / Kd of best base at the position
GAATGCCCCCTAC,binding signal,[1],3.38 Kd / Kd of best base at the position
GAATGACCACTAC,binding signal,[1],5.04 Kd / Kd of best base at the position
GAATGACCCCTGC,binding signal,[1],1.47 Kd / Kd of best base at the position
AAATGACCCCTAC,binding signal,[1],1.94 Kd / Kd of best base at the position
GAATGACCCCTAC,Kd,[1],~23.7 nM
GAACGACCCCTAC,binding signal,[1],3.06 Kd / Kd of best base at the position
GAATGACCCCGAC,binding signal,[1],1.46 Kd / Kd of best base at the position
TAATGACCCCTAC,binding signal,[1],1.83 Kd / Kd of best base at the position
GAAAGACCCCTAC,binding signal,[1],8.21 Kd / Kd of best base at the position
GAATGACACCTAC,binding signal,[1],4.55 Kd / Kd of best base at the position
GAATGACCCATAC,binding signal,[1],2.6 Kd / Kd of best base at the position
AATCAATCCGAT,binding signal,[2],23.5 Kd / Kd of best base at the position
AGTTAATACCCT,binding signal,[3],251 Kd / Kd of best base at the position
AGTGAATCCCCT,binding signal,[3],176 Kd / Kd of best base at the position
AGTTAATCGCCT,binding signal,[3],6.1 Kd / Kd of best base at the position
AGTTAGTCCCCT,binding signal,[3],6.2 Kd / Kd of best base at the position
AGTTACTCCCCT,binding signal,[3],12 Kd / Kd of best base at the position
AGTTAATCCGCT,binding signal,[3],1.09 Kd / Kd of best base at the position
AGTTATTCCCCT,binding signal,[3],16.4 Kd / Kd of best base at the position
AGTTAATTCCCT,binding signal,[3],123 Kd / Kd of best base at the position
AGCTAATCCCCT,binding signal,[3],2.31 Kd / Kd of best base at the position
TGTTAATCCCCT,binding signal,[3],3.64 Kd / Kd of best base at the position
AGTTTATCCCCT,binding signal,[3],1.7 Kd / Kd of best base at the position
AGTTAATCCCCG,binding signal,[3],1.11 Kd / Kd of best base at the position
AGTTAATCCCGT,binding signal,[3],1.2 Kd / Kd of best base at the position
AGTTAACCCCCT,binding signal,[3],60 Kd / Kd of best base at the position
AGTTAATCCTCT,binding signal,[3],1.44 Kd / Kd of best base at the position
AGTTAATCCACT,binding signal,[3],1.54 Kd / Kd of best base at the position
ACTTAATCCCCT,binding signal,[3],1.03 Kd / Kd of best base at the position
AGTTAAGCCCCT,binding signal,[3],18 Kd / Kd of best base at the position
AGTTAAACCCCT,binding signal,[3],93.6 Kd / Kd of best base at the position
GGTTAATCCCCT,binding signal,[3],1.35 Kd / Kd of best base at the position
AGTTAATCTCCT,binding signal,[3],3.07 Kd / Kd of best base at the position
AGTTAATCCCTT,binding signal,[3],1.11 Kd / Kd of best base at the position
AGTTAATCCCCA,binding signal,[3],1.11 Kd / Kd of best base at the position
AGTTGATCCCCT,binding signal,[3],15.1 Kd / Kd of best base at the position
AATTAATCCCCT,binding signal,[3],2.08 Kd / Kd of best base at the position
ATTTAATCCCCT,binding signal,[3],2.15 Kd / Kd of best base at the position
AGTTAATCCCCT,Kd,[3],~3.8 nM
AGGTAATCCCCT,binding signal,[3],3.1 Kd / Kd of best base at the position
AGATAATCCCCT,binding signal,[3],183 Kd / Kd of best base at the position
GAGTGACCCCTAC,binding signal,[1],1.99 Kd / Kd of best base at the position
AGTAAATCCCCT,binding signal,[3],19.8 Kd / Kd of best base at the position
AGTTAATGCCCT,binding signal,[3],140 Kd / Kd of best base at the position
AGTCAATCCCCT,binding signal,[3],340 Kd / Kd of best base at the position
